A549 viability – Nrf2 qHTS screen for inhibitors: counterscreen for cytotoxicity; Potency, µM (titrated, usually from 46 µM), inactives show top-dose activity change, negative = cytotoxicity, usual class: inhibitors; 390,000 tested, 0.16% active; AID 504648, 2011; A549 ARE-Fluc cells, CellTiter-Fluor viability, 18-24 h; also: potency is read from the fitted curve at half-maximal effect; % is scaled to controls: 0 for no effect and ±100 for the full control effect
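A549 ARE_Fluc cells in 5% FBS OPTI-MEM were exposed to compounds in concentration-response for 18-24 h at 37 deg C. Viability was read by CellTiter-Fluor fluorescence (Ex 405/Em 525) after 30 min, before the luciferase read.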
miR-21 act – qHTS Assay for Modulators of miRNAs and/orActivators of miR-21; Potency, µM (doses to about 38.3 µM), for the others: top-dose activity change, positive = activation, actives largely listed as activators; HeLa miR-21 FLuc reporter, luciferase, 48 h; 340,000 tested, under 10 active;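 also: % of control where 0% means no effect; miR-21 action dims this reporter so a rising signal means less miR-21 action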
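Luminescence from a firefly luciferase reporter carrying a miR-21 binding site downstream, stably expressed under a CMV promoter in HeLa cells that make miR-21 endogenously, reports miRNA modulation after 48 h compound exposure up to approximately 40uM final.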
Nrf2 block – Nrf2 qHTS screen for inhibitors; Potency, µM (top dose mostly 46 µM), without a hit: at the highest dose activity change, negative = inhibition, most hits filed as inhibitors; A549 ARE-Fluc reporter, luciferase luminescence, 18-24 h; 360,000 tested, 2.1% active; also: potency is read from the fitted curve at half-maximal effect; % is scaled to controls: 0 for no effect and ±100 for the full control effect; nearly all actives have a fitted effect of over 60% in size
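Two sequential reads on A549 ARE_Fluc cells exposed to compound for 18-24 h: a CellTiter-Fluor fluorescence read for viability, then a luciferase luminescence read for Nrf2/ARE activity.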
Nrf2 ARE act – qHTS of Nrf2 Activators; AREc32 ARE-luciferase reporter (MCF7-derived line), luminescence, 24 h; Potency, µM (top dose mostly 46.1 µM), inactives show top-dose activation, hits mostly activators; 410,000 tested, 0.31% active; also: potency is read from the fitted curve at half-maximal effect; % of control where 0% means no effect; nearly all actives have a fitted effect of over 65% in size
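AREc32_Fluc, 1000 cells/well, OPTI-MEM + 5% FBS, o/n 37 deg C 5% CO2; 23 nL cpd by pin tool, 24 hr; Steady-Glo 30 min RT, luminescence.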
B2AR arrestin – qHTS assay of beta-arrestin-biased ligands of beta2-adrenergic receptor | beta-arrestin recruitment to beta2AR, cell-based reporter | Potency, µM (top dose mostly 46.1 µM), for the others: top-dose activation, most hits filed as activators | 330,000 tested, 0.02% active | AID 492947, 2010;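 also: potency is read from the fitted curve at half-maximal effect; 0% = DMSO controls and full agonism = EC100 isoproterenol or metaproterenol; nearly all actives have a fitted effect of over 65% in size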
Target sequence (P07550 whole entry, looked up): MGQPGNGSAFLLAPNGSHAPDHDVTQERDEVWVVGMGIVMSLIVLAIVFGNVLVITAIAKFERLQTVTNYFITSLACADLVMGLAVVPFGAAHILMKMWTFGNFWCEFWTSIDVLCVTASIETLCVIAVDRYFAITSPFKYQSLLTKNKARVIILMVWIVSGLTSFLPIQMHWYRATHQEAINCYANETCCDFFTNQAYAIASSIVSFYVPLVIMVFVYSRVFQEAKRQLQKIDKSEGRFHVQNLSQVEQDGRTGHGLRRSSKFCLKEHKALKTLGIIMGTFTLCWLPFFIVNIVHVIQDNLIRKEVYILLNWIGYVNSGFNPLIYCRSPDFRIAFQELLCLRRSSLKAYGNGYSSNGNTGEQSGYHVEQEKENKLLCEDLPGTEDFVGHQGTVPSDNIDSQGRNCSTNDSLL
* hit, by the source's call; u = inconclusive; x = no result given; [ ] = dose if it differs, or a comment. The list is not random: actives were taken first. Their share in the collection is about 2.2%. Calls follow the shape of the dose curve; as a rule, active = well fitted curve in the direction sought with a large enough effect; inconclusive = small, poorly fitted or top-dose-only effect, or another doubt; inactive = no such curve, though single readings can be large; an effect the other way counts as inactive or inconclusive.

SMILES	A549 viability	miR-21 act	Nrf2 block	Nrf2 ARE act	B2AR arrestin
O=C(C1CCC(CNS(=O)(=O)c2cccc3nsnc23)CC1)N1CC=C(c2ccccc2)CC1 (stereo unspecified)	-11.4%	21.1%	20.6µM*	0.1%	7.8%
CC1C(=O)Nc2ccc(S(=O)(=O)N3CCN(c4cccc(C(F)(F)F)c4)CC3)cc2NC1=O (stereo unspecified)	u	25.2%	8.2µM*	0.4%	-0.1%
CCN(CC)c1ccc(N=Nc2nn(C)c(C)c2[N+](=O)[O-])cc1	20.6µM*	-86.3%	u	3.2%	-1.0%
COc1cccc(NC(=O)c2sc(NC(=O)c3ccncc3)nc2C)c1	0.1%	6.5%	11.6µM*	-0.5%	-0.3%
COc1cccc(CNC(=O)CSc2ncc3c(n2)-c2cc(Cl)ccc2N(C)S3(=O)=O)c1	8.7%	-1.6%	2.5%	-0.3%	x
Cc1ccc(S(=O)(=O)Nc2nc3ccccc3nc2NCc2ccco2)cc1	-4.1%	-49.4%	u	22.4µM*	0.1%
Cc1ccc(C)c(NS(=O)(=O)c2ccc3c(c2)Cc2cc(S(=O)(=O)Nc4cc(C)ccc4C)ccc2-3)c1	-29.6%	-13.4%	13µM*	11.7%	-0.3%
CC(=O)c1ccc(NC(=O)c2ccc(-c3nc(CSc4ccccc4)c(C)o3)cc2)cc1	0.9%	6.9%	10.3µM*	0.7%	x
COc1cnc(-c2ccccn2)nc1N(C)C	u	14.2%	8.2µM*	0.1%[9.22 µM]	-0.2%
O=C(NCc1ccc2c(c1)CCN2C(=O)c1ccc(F)cc1)c1ccc(Br)o1	-13.0%	u	x	0.2%	x
Cc1ccc(S(=O)(=O)CCC(=O)Nc2sccc2C(N)=O)cc1	-8.1%	x	-5.7%	7.9%	0.1%
O=C(C1CCN(S(=O)(=O)c2cccc3nsnc23)CC1)N1CC=C(c2ccccc2)CC1	-6.6%	11.4%	u	2.1%	-0.1%
O=C(N/N=C/c1ccc(O)cc1O)c1ccc(CN2C(=O)c3cccc4cccc2c34)cc1	u	14.4%	9.2µM*	0.2%	0.4%
Cc1csc2ncnc(N3CCN(S(=O)(=O)c4cccc(C(F)(F)F)c4)CC3)c12	-21.0%	4.1%	5.17µM*	-0.9%	4.0%
Cc1nn2c3c(cnc2c1-c1ccccc1)C(=O)CC(c1ccco1)C3 (stereo unspecified)	-12.4%	-6.3%	-24.8%	1.26µM*	-1.0%
O=C(NCc1nnc2c3ccccc3c(-c3ccccc3)nn12)c1ccc(Cl)cc1	u	-0.9%	20.6µM*	2.9%	0.5%
COc1c(Br)cc(Br)cc1/C=N/NC(=O)c1ccncc1	-1.9%	5.7%	-5.6%	1.5%	-0.4%
CC12C=CC(=O)C=C1CCC1C2C(=O)CC2(C)C1CCC2(O)C(=O)CO (stereo unspecified)	0.5%	x	0.291µM*	3.1%	x
Cn1c(N)c(C(=O)COC(=O)c2ccccc2C(=O)c2ccc(Cl)c([N+](=O)[O-])c2)c(=O)n(C)c1=O	-8.8%	x	14.3%	u	-0.5%
COCCn1c(SCC(=O)c2c[nH]c3ccccc23)nnc1-c1ccncc1	2.1%	-7.8%	-12.6%	0.4%	-1.3%
Cc1ccc(OCC(=O)Nc2ccc3nc(SCC(=O)Nc4ccc(C)cc4C)sc3c2)cc1	-26.7%	-4.4%	u	0.3%	x
CCSc1ncc(Cl)c(C(=O)N(Cc2ccc(N(C)C)cc2)Cc2ccco2)n1	-9.9%	29.8%	18.4µM*	10.8%	x
CCOC(=O)c1csc(-c2ccc(OC)c(OC)c2)n1	-6.6%	-42.3%	13.9%	0.5%	-1.6%
CCOC(=O)Cc1csc(-n2sc3ccccc3c2=O)n1	1.1%	-19.2%	14.0%	10.7%	-0.7%
CNc1nc(-c2ccccc2)c(-c2ccccc2)s1	3.8%	x	u	x	x
SMILES	A549 viability	miR-21 act	Nrf2 block	Nrf2 ARE act	B2AR arrestin
CC(=O)N(Cc1ccc(F)cc1)C1=C(NCCc2ccccc2)C(=O)c2ccccc2C1=O	23.1µM*	u	20.6µM*	-1.1%	-0.7%
Cc1cc2c(cc(C(=O)OC(C(=O)NC3CCCCC3)C(C)C)n2C)o1 (stereo unspecified)	-12.2%	x	20.6µM*	1.7%	0.1%
CC(C)(C)c1nnc(NC(=O)C2CCN(C(=O)c3ccccc3)CC2)s1	-1.5%	x	-29.5%	x	x
CC(C)(C)c1ccc(NC(=O)CSc2nnc3scc(-c4ccccc4)n23)cc1	-0.5%	27.2%	16.4µM*	1.2%	x
COc1ccc(-c2cn(-c3ccccc3)c3[n+]2CCS3)cc1	-12.1%	u	2.59µM*	2.0%	-0.8%
Cc1noc(C)c1-c1ccc2ncnc(NCc3cccc(-c4ccccc4)c3)c2c1	-14.0%	x	7.31µM*	x	4.4%
Cc1ccc(S(=O)(=O)N2CCCCC2)cc1NC(=O)Cc1cccs1	0.8%	x	12.3%	-0.2%	-0.3%
CCC(NC(=O)c1cc(COc2cc(C)c(Cl)c(C)c2)on1)c1ccncc1 (stereo unspecified)	-2.0%	18.3%	7.8%	6.6%	3.5%
COc1ccccc1C(=O)NCCC(=O)Nc1ccc(S(=O)(=O)N2CCC(C)CC2)cc1	-12.9%	x	11.6µM*	-0.3%	-0.5%
CC(=O)c1ccc(NC(=O)c2ccc(-c3nc(CSc4ccc(C)cc4)c(C)o3)cc2)cc1	-11.5%	6.8%	u	0.9%	x
Cc1cc2c(s1)c1cnn(Cc3c(F)ccc(F)c3Cl)c(=O)c1n2C	-3.6%	x	5.2%	x	x
CCOc1ccccc1Nc1nc2ccccc2nc1NS(=O)(=O)c1ccc(Cl)cc1	3.7%	-1.3%	u	-0.3%	x
CN(CC(=O)Nc1cc(S(=O)(=O)N2CCCC2)ccc1Cl)Cc1cccs1	-8.3%	14.2%	25.9µM*	1.5%	0.1%
Cc1ccccc1CNC(=O)Cc1csc2ccccc12	16.5%	-37.7%	89.8%	4.8%	x
CCN(C(=O)COC(=O)c1ccc2ccccc2c1)c1c(N)n(Cc2ccccc2)c(=O)[nH]c1=O	u	x	23.1µM*	-1.9%	-0.4%
CCCn1c2c(c(=N)c3c1CCC3)CCCC2	3.7%	u	u	-0.1%	0.8%
CCCCCC(=O)O[C@]1(C(C)=O)CC[C@H]2[C@@H]3CCC4=CC(=O)CC[C@]4(C)[C@H]3CC[C@@]21C	u	3.7%	20.6µM*	3.7%	-1.3%
CC(=O)c1cccc(Nc2cc(C)nc3nc(-c4ccccc4C)nn23)c1	-0.7%	-8.4%	-16.0%	5.1%	x
CCOc1ccc(-n2c(-c3ccc(Cl)cc3)c[n+]3c2SCC3)cc1	2.5%	u	-14.2%	0.4%	0.2%
CCCC(C)NC(=O)CN(Cc1ccco1)S(=O)(=O)c1ccccc1 (stereo unspecified)	3.9%	x	-15.9%	-0.7%	-0.2%
Cc1ccc(N2CCN(C(=O)c3nn(C)c4c3CSc3ccccc3-4)CC2C)cc1 (stereo unspecified)	-5.0%	-7.2%	7.7%	0.1%	x
Cc1cccc(C(=O)OCC(=O)c2c(N)n(CC(C)C)c(=O)n(C)c2=O)c1O	-15.4%	x	18.4µM*	0.3%	-0.1%
Cc1ccccc1Cn1c(CN2CCN(c3cc(Cl)ccc3C)CC2)nc2c1c(=O)[nH]c(=O)n2C	2.3%	3.7%	2.9%	0.1%	x
Cc1c(Cl)cccc1NC(=O)Nc1ccc2snnc2c1	u	u	20.6µM*	-1.1%	x

Source: PubChem (National Center for Advancing Translational Sciences (NCATS))
